# An excerpt weighted towards active compounds, which were near 2.4% of everything screened.
# D2 PAM-1: positive allosteric modulators of human D2 dopamine receptor. HEK293 T-REx D2, calcium flux, EC20 dopamine potentiation. potentiation, % at 10 µM. 340,000 tested, 0.34% active. AID 485347;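 active = potentiation over 3 SD above the plate norm, cut at about 30% in these data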; note: 0% is about no effect
# Target sequence (P14416 whole entry, looked up): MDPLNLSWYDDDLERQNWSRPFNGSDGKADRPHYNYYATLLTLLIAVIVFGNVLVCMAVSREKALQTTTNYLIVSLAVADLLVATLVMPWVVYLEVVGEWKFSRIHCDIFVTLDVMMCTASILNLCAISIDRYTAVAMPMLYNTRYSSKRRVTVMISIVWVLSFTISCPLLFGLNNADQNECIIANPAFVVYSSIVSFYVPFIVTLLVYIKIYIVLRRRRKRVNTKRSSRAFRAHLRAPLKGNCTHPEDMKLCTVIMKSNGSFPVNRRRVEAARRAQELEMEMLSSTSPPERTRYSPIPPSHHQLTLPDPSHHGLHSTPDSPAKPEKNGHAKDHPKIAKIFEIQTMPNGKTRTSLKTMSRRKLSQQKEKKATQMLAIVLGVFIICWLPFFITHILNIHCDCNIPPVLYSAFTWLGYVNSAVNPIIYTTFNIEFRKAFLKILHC
#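 Potentiation of an EC20 dopamine calcium response is measured in a force-coupled, tetracycline-inducible Hek293 Trex D2 line. Compound-only kinetic reads over 180 s flag agonists before dopamine addition.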
# D2 ag-1: activates the human D2 dopamine receptor. P14416. DiscoveRx PathHunter D2 beta-arrestin, luminescence, 90 min; 100% = 57 uM dopamine signal. activation, % (concentration not given with the values). 360,000 tested, 0.084% active. AID 624465; in the data active = activation above about 40%
#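 Agonist mode: compounds alone added to overnight-plated D2 PathHunter cells for 90 min at 37 C, with 57 uM final dopamine (EC100) defining full response. Beta-arrestin recruitment detected by chemiluminescent reagent, read after 1 h at ambient temperature.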
# D2 PAM-2: positive allosteric modulators of human D2 dopamine receptor. AID 624464. 360,000 tested, 0.23% active. DiscoveRx D2 beta-arrestin cells, luminescence, 90 min; 100% = 57 uM dopamine signal. P14416. potentiation, % (test concentration not listed); in the data active = potentiation above about 50%
#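 PathHunter D2 cells, attached overnight at 37 deg C, received compound in DMSO plus dopamine at EC20 (50 nM final) for 90 min at 37 deg C. Beta-arrestin recruitment was read as luminescence after 1 h with detection reagent at ambient temperature.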
# D2 antag: antagonists of human D2 dopamine receptor; HEK293 TREx D2 cells, calcium flux, dopamine EC80; inhibition, % at 10 µM; P14416; 340,000 tested, 2% active; in the data active = inhibition above about 30%; inactive = below that, where a call was filed; note: 0% is about no effect
#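 Read-out: kinetic calcium fluorescence (1 cycle/s) in inducible HEK293 T-REx D2 cells after an EC80 dopamine addition that followed 180 s compound preincubation. Loss of the dopamine response indicates antagonism.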
# D2 ag-2: activates the human D2 dopamine receptor. P14416. HEK293 T-REx D2 cells, calcium flux agonist mode. activation, % at 2 µM. 340,000 tested, 0.53% active;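 active = activation over 3 SD above normal in the single-dose calcium agonist read, cut at about 30% in these data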; note: 0% is about no effect
#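 Calcium-flux readout, 1 cycle/sec over 180 s following compound pin transfer, in inducible HEK293 Trex D2 cells (force-coupled); dopamine controls included. Positive calcium responses during this window marked compounds as potential agonists.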
# An asterisk follows results filed as active; ? = inconclusive; / = not tested or not shown.
SMILES,D2 PAM-1,D2 ag-1,D2 PAM-2,D2 antag,D2 ag-2
COC(=O)c1[nH]c2cc(C)ccc2c1NC(=O)CN1CCOCC1,-15,0,0,5,-1
Cc1cc(C)c(S(=O)(=O)N2CCN(C(=O)C(C)Cn3nc(C)nc3C)CC2)c(C)c1 (stereo not given),12,3,-9,35*,1
N#C/C(=C/c1ccc(N2CCOCC2)o1)C(=O)Nc1ccccc1,8,0,-8,9,40*
COc1ccc(OCCOC(=O)CNC(=O)c2ccc(F)cc2)cc1,/,0,-1,/,/
O=C(NCCCN1CCCC1)c1ccc(CS(=O)(=O)c2ccc(Br)cc2)o1,13,0,-9,-3,0
Cc1ccc(NC(=O)CCNC(=O)Nc2ccccc2)cc1S(=O)(=O)N(C)C,2,-3,-5,17,0
COc1ccc(CN2C3CCCC2CC(NC(=O)Nc2cccc(C)c2)C3)cc1 (stereo not given),-10,-1,-48,9,0
COc1ccc(CN2CCC(CO)(Cc3ccccc3C(F)(F)F)CC2)c(F)c1,-12,-2,-18,43*,-1
O=c1sc2ccccc2c(N2CCOCC2)c1[N+](=O)[O-],-3,4,-4,4,2
COc1ccccc1Nc1nc(N)nc(CN2CCCCCC2)n1,-6,0,-12,-23,-1
O=C(Nc1ccccc1OC(F)F)c1cccc(S(=O)(=O)N2CCCC2)c1,10,4,-4,-27,0
CC1CCN(CCOc2ccc(OCc3ccccc3)cc2)CC1,-36,-10,-34,31*,2
OCC1(Cc2ccccc2)CCN(Cc2ccccn2)CC1,10,4,-6,-7,0
O=C(c1ccc(N2C(=O)CCC2=O)cc1)N1CCOCC1,-4,-1,2,53*,0
O=C(NCc1ccccc1)c1nc[nH]c1C(=O)N1CCc2ccccc2C1,/,1,-13,/,/
CCOC(=O)C1=CCC(c2ccc(C)cc2)N(S(=O)(=O)c2ccc(C)cc2)C1 (stereo not given),/,-4,-6,/,/
Cc1c(Cl)cccc1NC(=O)CN1CCN(CCO)CC1,13,1,-6,31*,0
COc1ccccc1N1CCN(CC(O)COCc2cccs2)CC1 (stereo not given),-33,-1,-10,81*,2
N/C(Cc1ccc(Cl)cc1)=N\OC(=O)c1ccccc1,-5,?,68*,15,-2
CCOC(=O)c1sc2ncn(CC(=O)Nc3ccc(C)cc3C)c(=O)c2c1C,-1,/,/,/,1
CC1(NC(=O)C2CCCCC2)CCS(=O)(=O)C1 (stereo not given),-3,-18,0,42*,2
O=[N+]([O-])c1cc(-c2nc3nc4ccccc4nc3n2CCc2ccccc2)cc([N+](=O)[O-])c1,2,14,11,67*,0
O=c1c(O)c(-c2cccs2)oc2ccc(Cl)cc12,-24,1,1,51*,93*
CC1CCCCC1Nc1ncnc2sccc12 (stereo not given),14,6,-6,36*,0
O=C(NCc1ccccc1)c1n[nH]nc1-c1ccccc1O,8,0,-8,31*,0
SMILES,D2 PAM-1,D2 ag-1,D2 PAM-2,D2 antag,D2 ag-2
COCc1cc(=O)n2[nH]c(SC)nc2n1,36*,0,-3,5,0
COc1ccc(NC(=O)C2CSC3c4ccccc4C(=O)N23)cc1 (stereo not given),-3,-1,-9,32*,-2
COc1ccc(NC2=CC(=O)CC(c3ccccc3)C2)c(OC)c1 (stereo not given),-5,-1,-3,31*,-1
CN(C(=O)c1ccccc1C(=O)OCC(=O)Nc1ccc(S(N)(=O)=O)cc1)c1ccccc1,-5,-2,4,5,1
CCC(=O)N1c2nc(C(C)C)nn2C2(CCCCC2)[C@@H]2CCCC[C@@H]21,3,/,/,/,-2
C/C(=C\C(=O)c1ccccc1)Nc1ccc(O)cc1,-5,?,56*,-10,-1
CCSc1c(-c2ccccc2)nc2c(C)cccc2c1C(=O)O,-17,0,-12,-1,34*
CCn1cc(C(=O)NCCc2ccc(Cl)cc2)c(=O)c2cc(S(=O)(=O)N3CCc4ccccc4C3)ccc21,-15,/,/,/,0
O=C(Nc1ccccc1)N1CCc2ccccc21,-11,-3,-7,-12,0
O=[N+]([O-])c1nn(-c2ccccc2)n(O)c1=NCCc1ccccc1,-3,?,161*,-2,1
CCOc1ccc(CN(CCc2ccc3c(c2)OCO3)Cc2cc(OC)cc(OC)c2)cc1,-20,/,/,/,19
O=C(CCN1CCOCC1)N/N=C/c1cc(Br)cc(Br)c1O,-9,-9,-33,36*,1
CCCCc1ccc(NS(=O)(=O)c2ccc(N3CCCCS3(=O)=O)cc2)cc1,3,/,/,/,0
O=C(NCc1nnc(SCC(=O)N2CCCC2)o1)c1c(F)cccc1Cl,0,-2,7,-18,-1
COc1ccc(C(NC(=O)C2CCN(CCOc3ccc(Cl)cc3Cl)CC2)c2cccs2)cc1 (stereo not given),/,70*,-18,/,/
Cc1cccc(N2CCN(C(=O)c3cc4ccc5cccnc5c4[nH]3)CC2C)c1 (stereo not given),5,/,/,/,0
O=C(Cc1c(F)cccc1Cl)Nc1cccc(S(=O)(=O)NC2=NCCCCC2)c1,4,-1,-25,31*,0
COc1ccccc1N(CC(=O)NCc1ccco1)C(=O)CCC(=O)Nc1ccccn1,32*,-1,3,-7,-1
OC(COc1ccccc1F)CN1CCC(Cc2ccccc2)CC1 (stereo not given),-10,-6,-2,65*,0
COc1ccc(NC(=O)c2ccc(OCC3CCCO3)cc2)cc1Cl (stereo not given),-4,8,25,47*,1
Cc1ccccc1C(=O)N1c2ncnn2C2(CCCCC2)[C@@H]2CCCC[C@@H]21,1,/,/,/,0
Cc1ccccc1NC(=O)Cn1nc(C)n2cccc2c1=O,-6,1,2,17,0
COCCNC(=O)c1cccc2c(-c3ccnn3C)coc12,/,-5,-7,/,/
Cc1nn(-c2ccccc2)c(C)c1NC(=O)COc1cc(F)ccc1[N+](=O)[O-],/,9,4,/,/
OCCNCc1c(OCc2ccc(Cl)cc2)ccc2ccccc12,-4,-7,-25,1,-1
NC(=O)c1ccccc1NC(=O)CC12CC3CC(CC(Br)(C3)C1)C2,36*,-1,-5,-5,5
CCCCOc1ccc(-c2nc(-c3cccnc3)no2)cc1,-6,-1,-7,34*,0

# Bioassay records deposited in PubChem by National Center for Advancing Translational Sciences (NCATS).
